From PubChem BioAssay (NCATS)
Several values for one entry are separate records, joined by “and”; a condition that tells them apart may be missing. Equal values may be shown once. Results filed as inconclusive are left out. Unmarked numbers belong to inactive results. Activity calls are given as the source filed them. The call rests on the fitted dose curve; in most records, active means well fitted curve in the direction sought with a large enough effect; inconclusive means small, poorly fitted or top-dose-only effect, or another doubt; inactive means no such curve, though single readings can be large; an effect the other way counts as inactive or inconclusive.

What was measured:
[1] = target: Cellular tumor antigen p53 (Homo sapiens) (UniProt P04637); experiment: Primary qHTS for small molecule compounds that upregulate eGFP-tagged delta133p53alpha (in N-terminal) cells. (AID 2060322); conditions: NCI-H358 eGFP-delta133p53alpha fluorescence, 24 h; activation: hits give high values; further: nearly all actives have a fitted effect of over 75% in size; further: potency means the concentration at half of the fitted maximal effect;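 on activation: series mostly up to about 56 µM; 0% = DMSO vehicle and 100% = reference activator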
Sequence of Cellular tumor antigen p53 (Homo sapiens) (P04637 whole entry, looked up): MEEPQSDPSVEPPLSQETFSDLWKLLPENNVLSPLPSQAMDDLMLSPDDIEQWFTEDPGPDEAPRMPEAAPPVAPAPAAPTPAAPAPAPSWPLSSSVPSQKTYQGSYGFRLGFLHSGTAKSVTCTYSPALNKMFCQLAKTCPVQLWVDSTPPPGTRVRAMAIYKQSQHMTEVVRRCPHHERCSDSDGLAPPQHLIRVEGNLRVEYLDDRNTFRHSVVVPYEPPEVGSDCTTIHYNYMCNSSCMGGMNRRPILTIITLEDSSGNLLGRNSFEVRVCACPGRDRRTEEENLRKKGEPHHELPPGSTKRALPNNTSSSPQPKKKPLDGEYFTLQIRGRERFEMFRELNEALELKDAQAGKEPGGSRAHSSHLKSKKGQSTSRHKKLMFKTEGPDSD
Method in brief: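 NCI-H358 cells pre-induced 24 h with 10 ng/ml doxycycline to express N-terminal eGFP-delta133p53alpha, then dosed 24 h at 37C without doxycycline; fixed, Hoechst-stained, GFP intensity by laser scanning cytometry, normalized to DMSO (0%) and 57.5 uM 5-azacytidine (100%).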

[2] = target: Aldehyde dehydrogenase, mitochondrial (Homo sapiens) (UniProt P05091); experiment: qHTS for Inhibitors of the Aldehyde Dehydrogenase Family (ALDH2) Primary screen (AID 2061308);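 further: plate controls were vehicle for no effect and reference inhibitor for full effect; nearly all actives have a fitted effect of over 55% in size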
[3] = target: Retinaldehyde dehydrogenase 3 (Homo sapiens) (UniProt P47895); experiment: qHTS for Inhibitors of the Aldehyde Dehydrogenase Family (ALDH1A3) Primary screen (AID 2061315);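 further: plate controls were DMSO vehicle for no effect and reference inhibitor for full effect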
[4] = BET inhibitor-based combinations targeting novel dependencies in MECOM-rearranged (r) AML: SET-2 cell line (AID 2202231); conditions: SET-2 AML cells viability, CellTiter-Glo luminescence, 48 h; viability: hits give low values, concentration not given here; further: nearly all actives have a fitted effect of over 35% in size; further: potency means the concentration at half of the fitted maximal effect;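 on viability: plate controls were DMSO treated cells for no effect and wells without cells for full effect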
Method in brief: (§1)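 Luminescent ATP readout (CellTiter-Glo) after 48 hr drug exposure gives viability. Curves span 11 concentrations and are normalized to DMSO and empty wells. Activity is reported as area under the curve and its Z-transform within each cell line.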

[5] = BET inhibitor-based combinations targeting novel dependencies in MECOM-rearranged (r) AML: OCI-AML3 cell line (AID 2202232); conditions: Potency: OCI-AML3 viability; further: nearly all actives have a fitted effect of over 35% in size; further: potency means the concentration at half of the fitted maximal effect
Method in brief: as §1

[6] = BET inhibitor-based combinations targeting novel dependencies in MECOM-rearranged (r) AML: MV-4-11 cell line (AID 2202233); further: nearly all actives have a fitted effect of over 45% in size; further: potency means the concentration at half of the fitted maximal effect
Method in brief: (§2)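 Luminescent ATP readout (CellTiter-Glo, 15 min at room temperature) after 48 hr drug exposure gave viability. Dose-response curves, normalized to DMSO and empty-well controls, were summarized as area under the curve and its mean-centred Z-score.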

[7] = BET inhibitor-based combinations targeting novel dependencies in MECOM-rearranged (r) AML: HNT-34 cell line (AID 2202234); further: nearly all actives have a fitted effect of over 35% in size; further: potency means the concentration at half of the fitted maximal effect
Method in brief: as §2

[8] = BET inhibitor-based combinations targeting novel dependencies in MECOM-rearranged (r) AML: UCSD-AML1 cell line (AID 2202235); further: nearly all actives have a fitted effect of over 40% in size; further: potency means the concentration at half of the fitted maximal effect
Method in brief: as §2

[9] = BET inhibitor-based combinations targeting novel dependencies in MECOM-rearranged (r) AML: AML-191 cell line (AID 2202236; further: nearly all actives have a fitted effect of over 35% in size; further: potency means the concentration at half of the fitted maximal effect)
Method in brief: as §1

[10] = BET inhibitor-based combinations targeting novel dependencies in MECOM-rearranged (r) AML: AML-194 cell line (AID 2202237; further: nearly all actives have a fitted effect of over 40% in size; further: potency means the concentration at half of the fitted maximal effect)
Method in brief: as §1

## CN(C)C/C=C/C(=O)Nc1ccc(C(=O)Nc2cccc(Nc3ncc(Cl)c(-c4c[nH]c5ccccc45)n3)c2)cc1
[1]
  Potency: 269 nM (active) and 343 nM (active)
[2]
  Potency: inactive
[3]
  Potency: inactive
[4]
  Potency: 0.662 µM (active)
[5]
  Potency: 0.0833 µM (active)
[6]
  Potency: 46.8 nM (active)
[7]
  Potency: 118 nM (active)
[8]
  Potency: 132 nM (active)
[9]
  Potency: 0.235 µM (active)
[10]
  Potency: 0.296 µM (active)

## CCN1CCN(Cc2ccc(NC(=O)c3ccc(C)c(NC(=O)c4cncc(-c5cccs5)c4)c3)cc2C(F)(F)F)CC1
[1]
  Potency: 26.9 µM (active)
[2]
  Potency: inactive
[3]
  Potency: inactive
[4]
  Potency: 5.9 µM (active)
[5]
  Potency: 4.17 µM (active)
[6]
  Potency: 118 nM (active)
[7]
  Potency: 14.8 nM (active)
[8]
  Potency: 1050 nM (active)
[9]
  Potency: 1.05 µM (active)
[10]
  Potency: 1.18 µM (active)

## O=C(Nc1ccccc1-c1cn2c(CN3CCNCC3)csc2n1)c1cnc2ccccc2n1
[1]
  activation: -29.5%
[2]
  Potency: inactive
[3]
  Potency: inactive
[4]
  Potency: 8.33 µM (active)
[5]
  Potency: 20.9 µM (active)
[6]
  Potency: 5250 nM (active)
[7]
  Potency: 20900 nM (active)
[8]
  Potency: 8330 nM (active)
[9]
  Potency: 7.42 µM (active)
[10]
  Potency: 8.33 µM (active)

## COc1cc2c(Nc3ccc(Cl)c(Cl)c3F)ncnc2cc1OCC1C[C@@H]2CN(C)C[C@@H]2C1 (stereo not given in full)
[1]
  Potency: 13.5 µM (active) and 19.3 µM (active)
[2]
  Potency: inactive
[3]
  Potency: inactive
[4]
  Potency: 23.5 µM (active) and 20.9 µM (active)
[5]
  Potency: 18.6 µM (active) and 13.2 µM (active)
[6]
  Potency: 5.9 µM (active) and 5.25 µM (active)
[7]
  Potency: 1.05 µM (active) and 1.18 µM (active)
[8]
  Potency: 9340 nM (active)
[9]
  Potency: 14.8 µM (active) and 10.5 µM (active)
[10]
  Potency: 13.2 µM (active) and 10.5 µM (active)

## CCCn1c(=O)c2[nH]c(-c3cnn(Cc4cccc(C(F)(F)F)c4)c3)nc2n(CC)c1=O
[1]
  activation: 0.955%
[2]
  Potency: inactive
[3]
  Potency: inactive
[4]
  viability: 114%
[5]
  Potency: inactive
[6]
  Potency: inactive
[7]
  Potency: inactive
[8]
  Potency: inactive
[9]
  Potency: inactive
[10]
  Potency: inactive

## CCCCC(F)(F)[C@@]1(O)CC[C@H]2[C@H](CC(=O)[C@@H]2CCCCCCC(=O)O)O1
[1]
  activation: -19.7%
[2]
  Potency: inactive
[3]
  Potency: inactive
[4]
  viability: 108%
[5]
  Potency: inactive
[6]
  Potency: 235 nM (active)
[7]
  Potency: inactive
[8]
  Potency: inactive
[9]
  Potency: inactive
[10]
  Potency: inactive

## O=C(O)[C@H](CC(=O)N1C[C@H]2CCCC[C@H]2C1)Cc1ccccc1
[1]
  activation: 38.3%
[2]
  Potency: inactive
[3]
  Potency: inactive
[4]
  viability: 105%
[5]
  Potency: inactive
[6]
  Potency: inactive
[7]
  Potency: inactive
[8]
  Potency: inactive
[9]
  Potency: inactive
[10]
  Potency: inactive

## Nc1cc(C(F)(F)F)c(-c2cc(N3CCOCC3)nc(N3CCOCC3)n2)cn1
[1]
  Potency: 1.69 µM (active)
[2]
  Potency: inactive
[3]
  Potency: inactive
[4]
  Potency: 4.17 µM (active)
[5]
  Potency: 1.86 µM (active)
[6]
  Potency: 2350 nM (active)
[7]
  Potency: 1660 nM (active)
[8]
  Potency: 1180 nM (active)
[9]
  Potency: 2.09 µM (active)
[10]
  Potency: 1.86 µM (active)

## CNC(=O)c1c(-c2ccc(F)cc2)oc2cc(N(CCO)S(C)(=O)=O)c(C3CC3)cc12
[1]
  activation: -6.02% and -15.2%
[2]
  Potency: inactive
[3]
  Potency: inactive
[4]
  viability: 119%
[5]
  Potency: inactive
[6]
  Potency: inactive
[7]
  Potency: inactive
[8]
  Potency: inactive
[9]
  Potency: inactive
[10]
  Potency: inactive

## Cc1ccc(-c2ccc3ncc4c(c3n2)n(C2CCN(C(=O)[C@H](C)O)CC2)c(=O)n4C)cn1
[1]
  Potency: 12 µM (active)
[2]
  Potency: inactive
[3]
  Potency: inactive
[4]
  Potency: 0.166 µM (active)
[5]
  Potency: 0.296 µM (active)
[6]
  Potency: 209 nM (active)
[7]
  Potency: 263 nM (active)
[8]
  Potency: 93.4 nM (active)
[9]
  Potency: 0.166 µM (active)
[10]
  Potency: 0.417 µM (active)

## C1Cc2[nH]nc(-c3nn[nH]n3)c2C1
[1]
  activation: 0.623% and -10.5%
[2]
  Potency: inactive
[3]
  Potency: inactive
[4]
  viability: 120%
[5]
  Potency: inactive
[6]
  Potency: inactive
[7]
  Potency: inactive
[8]
  Potency: inactive
[9]
  Potency: inactive
[10]
  Potency: inactive

## CS(=O)(=O)c1ccc(C(=O)Nc2ccc(Cl)c(-c3ccccn3)c2)c(Cl)c1
[1]
  activation: -14.7% and -1.91%
[2]
  Potency: inactive
[3]
  Potency: inactive
[4]
  viability: 106%
[5]
  Potency: inactive
[6]
  Potency: inactive
[7]
  Potency: inactive
[8]
  Potency: inactive
[9]
  Potency: inactive
[10]
  Potency: inactive

## COc1cc(OC)c(/C=C/S(=O)(=O)Cc2ccc(OC)c(NCC(=O)O)c2)c(OC)c1
[1]
  activation: 17.9%
[2]
  Potency: inactive
[3]
  Potency: inactive
[4]
  Potency: 0.296 µM (active)
[5]
  Potency: 0.209 µM (active)
[6]
  Potency: 263 nM (active)
[7]
  Potency: 166 nM (active)
[8]
  Potency: 263 nM (active)
[9]
  Potency: 0.235 µM (active)
[10]
  Potency: 0.263 µM (active)

## CCOc1cc(C(=O)N2CCC(N3CCN(C)CC3)CC2)ccc1Nc1ncc2c(n1)N(C1CCCC1)c1ccccc1C(=O)N2C
[1]
  Potency: 30.1 µM (active)
[2]
  Potency: inactive
[3]
  Potency: inactive
[4]
  Potency: 14.8 µM (active)
[5]
  Potency: 3.32 µM (active)
[6]
  Potency: 1660 nM (active)
[7]
  Potency: 13200 nM (active)
[8]
  Potency: 5250 nM (active)
[9]
  Potency: 11.8 µM (active)
[10]
  Potency: 8.33 µM (active)
